# Experimental data taken from PubChem BioAssay AID624125 (The Scripps Research Institute Molecular Screening Center, 2012).
# Out of some 360,000 compounds screened, about 2,600 (0.72%) were called active. This is one part of a sample in which actives are shown more often than they occur. A number with no mark means an inactive call.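 Rule for the calls: active = inhibition above its plate's cutoff, the mean inhibition of sample wells plus 3 SD (cut at about 27% in these data); inactive = the rest.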
# Molecular target: Muscarinic acetylcholine receptor M4 (Homo sapiens) (UniProt P08173)
# Test: human M4 muscarinic receptor antagonists, primary screen, CHO cells, Fluo-8 calcium fluorescence (AID 624125);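 note: 0% = acetylcholine EC80 with DMSO and 100% = DMSO without agonist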
# Conditions: CHO-hM4 cells, ACh EC80, Fluo-8 calcium fluorescence; at 3 µM; active compounds read high
# Sequence of Muscarinic acetylcholine receptor M4 (Homo sapiens) (P08173 whole entry, looked up): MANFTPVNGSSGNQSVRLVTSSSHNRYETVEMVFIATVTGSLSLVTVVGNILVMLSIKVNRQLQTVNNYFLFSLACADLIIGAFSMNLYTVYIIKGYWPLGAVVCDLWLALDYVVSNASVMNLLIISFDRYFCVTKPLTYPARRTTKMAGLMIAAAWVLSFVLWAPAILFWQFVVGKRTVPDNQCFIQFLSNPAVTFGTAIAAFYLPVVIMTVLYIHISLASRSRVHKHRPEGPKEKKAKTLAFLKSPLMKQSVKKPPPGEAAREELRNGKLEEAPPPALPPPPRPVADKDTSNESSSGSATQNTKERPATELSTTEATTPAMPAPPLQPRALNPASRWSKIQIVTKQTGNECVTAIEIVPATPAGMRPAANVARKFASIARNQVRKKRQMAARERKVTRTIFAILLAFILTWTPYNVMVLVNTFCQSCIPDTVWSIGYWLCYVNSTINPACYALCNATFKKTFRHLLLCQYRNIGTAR
row,Structure (SMILES),inhibition
1,CCOc1ccc(NS(=O)(=O)c2ccc(C(=O)NCC(c3ccccc3OC)N3CCCC3)cc2)cc1 (configuration not stated),40.8% (active)
2,CCCOc1ccc(F)cc1-c1cc(C(=O)NCc2ccc(F)cc2)[nH]n1,-9.17%
3,COc1cc(SC#N)ccc1N=Cc1c(C)[nH]n(-c2ccc(C)cc2)c1=O,39.7% (active)
4,O=C1NC(=O)C(c2ccc(Cl)cc2)N1 (configuration not stated),-2.3%
5,Clc1ccc(-c2nnc(-c3ccccc3)nc2N2CCSCC2)cc1,-4.43%
6,C=C(C)CNC(=S)Nc1ccc(S(=O)(=O)Nc2cnc3ccccc3n2)cc1,2.87%
7,CN(C(=O)CSc1nnc(-c2ccc3c(c2)OCO3)o1)C1CCS(=O)(=O)C1 (configuration not stated),0.5%
8,COC(=O)c1cc(S(=O)(=O)N2CCC(C(N)=O)CC2)oc1C,-3.75%
9,OC(c1ccccc1)(c1ccccc1)C1CCN(CCCOc2ccccc2)CC1,91.6% (active)
10,COC(=O)[C@]12CCCCC=C1N(Cc1ccccc1)C(=O)[C@H](CC(=O)NCc1ccc(C)o1)C2,-11.9%
11,C#CCNC(=O)C1=C[C@@H](c2ccccc2)[C@H](CCCO)[C@@H](OCC)O1,12.4%
12,CCNS(=O)(=O)c1ccc(NC(=O)c2cncc(Br)c2)cc1,-2.17%
13,O=C(CNS(=O)(=O)c1ccc(Br)s1)N1CCN(C(=O)c2ccco2)CC1,-1.1%
14,CCN(CC)c1ccc(NC(=O)c2ccc(Cl)nc2)cc1,1.79%
15,CC(C(=O)Nc1ccc(S(=O)(=O)N2CCCC2)cc1)N(C)Cc1ccc(F)cc1 (configuration not stated),-3.14%
16,C#CC(CCN1CCCCC1)(OC)c1ccccc1 (configuration not stated),44.6% (active)
17,CCOc1ccc(S(=O)(=O)Nc2ccc(C(=O)NCCCN3CCCC3=O)cc2)cc1,-0.83%
18,CC(C)c1cc(C(=O)N/N=C/c2ccoc2)c(O)c(C(C)C)c1,5.01%
19,CN(CCc1ccccc1)c1ccc([N+](=O)[O-])cn1,10.7%

row,Structure (SMILES),inhibition
1,O=C(CSc1ccc(-c2ccc(-n3cccn3)cc2)nn1)Nc1ccc([N+](=O)[O-])cc1,101% (active)
2,COc1ccc(C(C#N)N2N=C(C)CC2(C)C)cc1 (configuration not stated),-4.9%
3,CCc1ccc(NC2Nc3cc(C)nn3S2)cc1 (configuration not stated),4.8%
4,Cc1ccc(C(=O)NC(=S)Nc2ccc3[nH]c(=O)[nH]c3c2)cc1C,-8.35%
5,COC(=O)c1ccccc1NC(=O)C1CC(=O)N(c2ccc(OC)cc2)C1 (configuration not stated),-8.44%
6,COc1ccc(NS(=O)(=O)c2ccc(N3CCOCC3)c(NC(=O)c3ccccc3Br)c2)cc1,-9.67%
7,CN(C)c1ccc(CNC23CN4CN(CN(C4)C2)C3)cc1,3.33%
8,COC(=O)c1ccc(CN2CCC(CO)(Cc3ccc(OC)cc3)CC2)cc1,31.7% (active)
9,COc1ccc(N2CCN(C(=O)c3cn(C)c4ccc(S(=O)(=O)N5CCOCC5)cc4c3=O)CC2)cc1,-12.4%
10,c1ccc2c(C[n+]3csc4ccccc43)cccc2c1,30.1% (active)
11,Cc1ccc(S(=O)(=O)N2CCOCC2)cc1C(=O)NC(=S)N(Cc1ccccc1)C(C)C,0.9%
12,Cc1nn(Cc2ccccc2)c(C)c1CNC(=O)c1ccc(F)c(S(=O)(=O)N2CCOCC2)c1,-8.04%
13,COc1ccc(CN2CC(C(=O)NCCc3ccc(Cl)cc3)CC2=O)cc1 (configuration not stated),-3.66%
14,COC(=O)c1ccccc1NC(=O)CN(Cc1ccc(Cl)cc1)S(C)(=O)=O,1.99%
15,CN(C)c1ccc(CSc2ccccc2)cc1,-16.2%
16,CN(C)CCOC1c2ccccc2-c2ccccc21,3.09%
17,Cc1cc2cc(CNC(=O)c3ccc(S(=O)(=O)N4CCOCC4)cc3)ccc2[nH]1,28.9% (active)
18,Cc1ccc(OCCNC(=O)CCNS(=O)(=O)c2ccc(Br)cc2)cc1,-11.5%
19,O=C(Cc1ccc(Cl)cc1)NC(=S)Nc1ccccc1O,59% (active)

row,Structure (SMILES),inhibition
1,COC(=O)c1cc(NC(=O)CN2CCN(C(C)=O)CC2)cc(C(=O)OC)c1,1.81%
2,Nc1scc[n+]1Cc1cccc2cccnc12,-7.43%
3,Cc1cc(C)cc(C(=O)N(CCc2ccccc2)C2=CC3CCC(C2)N3C)c1 (configuration not stated),2.44%
4,O=C(Nc1ccc(F)cc1)C1CCN(C(=O)c2ccc([N+](=O)[O-])cc2)CC1,-7.19%
5,C[C@H]1CN([C@@H](C)CO)C(=O)CCCn2nncc2CO[C@@H]1CN(C)S(=O)(=O)c1cccc(C#N)c1,-12.9%
6,CCOC(=O)[C@H]1[C@H]2COc3cc(OC)ccc3[C@@H]2N2C(=O)CN(Cc3ccc(Cl)cc3)C(=O)[C@@]12C,2.23%
7,COCCN1C(=O)C(=O)/C(=C(/O)c2ccc(S(=O)(=O)N3CCCCC3)cc2)C1c1ccc(OC)c(OC)c1 (configuration not stated),-5.56%
8,CCN1CCN(C(=O)c2ccc(CN(c3ccc(C)c(C)c3)S(C)(=O)=O)cc2)CC1,-4.91%
9,Cc1cccc(NS(=O)(=O)c2ccc(C)c(C(=O)NCc3cccnc3)c2)c1,-6.05%
10,CC(C)CNC(=S)NC(=O)c1ccc(Cl)cc1,-0.83%
11,CCCCNCCS(=O)(=O)NCc1ccccc1,7.64%
12,CCOc1cc(-c2noc(CCCC(=O)NC3CCCCC3)n2)ccc1OC,-15.3%
13,Cc1cccc2c1-c1sc(C(=O)NCCCN3CCc4ccccc4C3)cc1CO2,45.9% (active)
14,O=C1c2ccccc2C(=O)N1CCC(O)C[N+](=O)[O-] (configuration not stated),-2.27%
15,O=C(CC(NC(=O)c1ccccc1)c1ccccc1)Nc1ccc(F)c(F)c1 (configuration not stated),-4.69%
16,O=C(NCCc1ccccc1)c1ccc2c(c1)N(Cc1ccccc1)CCS2,35% (active)
17,CC(C)c1cc(C(=O)N(C)C2CCCN(Cc3ccccc3F)C2)n(C)n1 (configuration not stated),-12.6%
18,Cc1coc2c1c(C)cc1oc(=O)c(CC(=O)NCC(=O)N[C@H](C(=O)O)C(C)C)c(C)c12,12.9%
19,CCCCNc1c(-c2cccc(Sc3ccc(OC)cc3)c2)nc2ccccn12,48.5% (active)
